PubChem BioAssay

Assay: growth of efflux-deficient E. coli DRC39 – strain DRC39, OD650, 24 h, E. coli filamentation inducers, primary screen (AID 1178);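 note: growth measured as culture turbidity by optical density at 650 nm; test concentration not given here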
Conditions: E. coli DRC39 acrAB, higher = more signal, called active from +8 up or from −8 down

z-score, inactive:
COCCOC(=O)N1C(=O)[C@@]2(c3cc(C#Cc4ccc(OC)cc4)ccc31)[C@H](C(=O)N1CCCCCCC1)[C@H]1C(=O)O[C@H](c3ccccc3)[C@H](c3ccccc3)N1[C@@H]2c1ccc(O)cc1 -0.919, CN(C)C(=O)[C@]1(CCC(=O)OC(C)(C)C)N=C(c2ccc(OCCCO)cc2)O[C@@H]1c1ccccc1 0.0325, COC(=O)c1c(CC[C@@H](CO)NC(=O)N[C@H](Cn2cc(-c3ccccc3C)nn2)C(C)C)oc(C(C)=O)c1C(=O)OC 0.173, Cc1ccc(S[C@]2(C(=O)O)CC(=O)N(Cc3ccccc3Cl)[C@@H]2c2ccc(CO)cc2)cc1 0.21, COCCOC(=O)N1C(=O)[C@@]2(c3ccccc31)[C@H](C(=O)N1CCN(c3ncccn3)CC1)[C@H]1C(=O)O[C@H](c3ccccc3)[C@H](c3ccccc3)N1[C@@H]2c1ccc(OCCO)cc1 0.0841, COCCOC(=O)N1C(=O)[C@@]2(c3cc(C#Cc4ccc(OC)cc4)ccc31)[C@H](C(=O)N1CCN(c3ncccn3)CC1)[C@H]1C(=O)O[C@H](c3ccccc3)[C@H](c3ccccc3)N1[C@@H]2c1ccccc1OCCO -0.269, NCCCCCNC(=O)[C@@H]1C[C@@H]2C(=O)N[C@@H](CCCCN)C(=O)N2[C@@H]1c1cccc(OCCO)c1 0.928, COc1ccc([Si](C)(C)[C@H]2[C@H](CCn3cc([C@H](O)c4ccccc4)nn3)O[C@@]3(C(=O)N(Cc4ccc(N5CCC5=O)cc4)c4ccccc43)[C@@H]2C)cc1 0.0302, O=C1C[C@@](C(=O)NCC(F)(F)F)(c2ccc([N+](=O)[O-])cc2)[C@@H](c2ccc(CO)cc2)N1C1CCCCC1 0.659, C#CCNC(=O)[C@H](Cc1ccccc1)NC(=O)[C@@H](N=[N+]=[N-])C(C)C 0.713, C[C@H]1C2=C3C(CC[C@H]4C(OCc5ccc(F)cc5C(F)(F)F)OC[C@](C)([C@@H]34)N(C(=O)OC(C)(C)C)C2)C2COC(=O)OCC21 (some centres undefined) -0.698, CC(C)(C)OC(=O)CC[C@]1(C(=O)N2CCOCC2)N=C(c2ccc(OCCCO)cc2)O[C@H]1c1ccccc1 0.301, COc1ccc([Si](C)(C)[C@H]2[C@H](CCn3cc([C@H](O)c4ccccc4)nn3)O[C@@]3(C(=O)N(Cc4cccc(N5C(=O)c6cccc7cccc5c67)c4)c4ccccc43)[C@@H]2C)cc1 -0.0889, C=C(C(=O)CC[C@H](OC(=O)c1cccnc1)c1ccc(CO)o1)C(C)C -0.645, C=CC1c2cc(O)c(OC)cc2CCN1Cc1sc2ccccc2c1Cl (centres undefined) 0.243, CC(C)(C)OC(=O)CC[C@@]1(C(=O)O)N=C(c2ccc(OCCCO)cc2)O[C@@H]1c1ccccc1CN=[N+]=[N-] 1.35, CC=CC(O)C1C=CC2C(=O)N(C)C(=O)C2N1N1CCCCC1 (centres undefined) -1.07, CO[C@H]1O[C@H](CO)[C@@H](OC(=O)Nc2ccccc2-c2ccccc2)[C@H](OC(=O)Nc2ccc3c(c2)OCO3)[C@@H]1OC(=O)Nc1ccc2c(c1)OCO2 0.999, O=C1NCC(=O)N2[C@@H]1C[C@@H](C(=O)O)[C@H]2c1ccc(O)cc1 -0.42, C[C@@H](OCc1ccccc1)C1NC(=O)[C@@]23C(=O)N[C@@H](Cc4ccccc4)C2[C@H](C)[C@@]2(C)O[C@H]2C3/C=C/C/C=C\CNC(=O)CNC1=O (some centres undefined) 0.0899, CCOC(=O)[C@H]1C/C=C/C[C@H](C(=O)OCC)C(=O)O[C@H]2[C@@H](OC)O[C@H](CO)[C@@H](OC(=O)CCc3ccccc3)[C@@H]2OC1=O 0.735, C=C(CCCC)/C(=C/C[C@@H](OC(C)=O)c1ccc(CO)o1)c1cc(C(=O)OC)ccc1OC -0.122, C=CCOC(=O)[C@@H]1[C@H]2C(=O)O[C@H](c3ccccc3)[C@H](c3ccccc3)N2[C@H](c2ccc(OCCOC(=O)[C@H]3C[C@H]4C(=O)N[C@@H](CCCC[N+](C)(C)C)C(=O)N4[C@H]3c3ccc(O)cc3)cc2)[C@@]12C(=O)Nc1ccc(I)cc12 -0.877, COC1(C)CN(Cc2ccccc2Br)[C@H](/C=C/c2ccccc2)[C@H](Cc2ccccc2)O1 (some centres undefined) 0.531
